Compound activity: PubChem, several laboratories
S1P4 antag – human S1P4 receptor antagonism; inhibition, % at 4.98 µM; 220,000 tested, 0.26% active; AID 1510; S1P4-expressing cells, antagonist mode, reporter read-out; O95977; in the data active means inhibition above about 29%;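 further: 0% = wells stimulated with agonist and 100% = vehicle wells without agonist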
Target sequence (O95977 whole entry, looked up): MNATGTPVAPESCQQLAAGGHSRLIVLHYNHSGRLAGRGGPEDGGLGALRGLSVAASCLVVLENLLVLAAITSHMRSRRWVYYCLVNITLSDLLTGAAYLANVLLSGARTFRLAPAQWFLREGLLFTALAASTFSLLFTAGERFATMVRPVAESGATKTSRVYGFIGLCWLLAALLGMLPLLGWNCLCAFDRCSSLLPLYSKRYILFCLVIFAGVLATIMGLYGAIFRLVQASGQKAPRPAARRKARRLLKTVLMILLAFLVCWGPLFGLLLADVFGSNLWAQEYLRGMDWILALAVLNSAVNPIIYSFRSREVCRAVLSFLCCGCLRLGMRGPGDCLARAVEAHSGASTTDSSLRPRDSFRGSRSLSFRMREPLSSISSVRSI
S1P4 agonist – activates the human S1P4 receptor; S1P4-expressing cell line, agonist reporter assay; activation, % at 4.98 µM; 220,000 tested, 0.35% active; O95977; in the data active means activation above about 11%;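 further: 0% = DMSO vehicle and 100% = reference agonist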
EP2 antag – inhibitors of human EP2 prostaglandin E2 receptor. AID 1422. inhibition, % at 25 µM. 260,000 tested, 0.52% active. C6 glioma cells expressing human EP2, cAMP TR-FRET; cells stimulated with saturating PGE2. P43116;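 active means percent inhibition above 40 after rounding to a whole number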;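 further: rat C6 glioma host cells with rolipram phosphodiesterase inhibitor present; the protocol text gives 20 µM as final concentration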
EP2 mod – modulators of human EP2 prostaglandin E2 receptor; P43116; induction, % at 25 µM; 260,000 tested, 0.83% active; AID 940; EP2-expressing cells, cAMP HTRF FRET, PGE2 co-stimulation;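 active means compounds whose cAMP rise, as percent of the full-agonist control response, exceeds 60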;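 further: rat C6 glioma line stably carrying human EP2 under a CMV promoter; the protocol text gives 20 µM as final concentration; 100% = response of wells given 1 µM PGE2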
S1P3 antagonist – S1P3 (human) receptor antagonism; Q99500; CHO S1P3 NFAT-BLA reporter, FRET fluorescence, antagonist mode; inhibition, % at 4.98 µM; 170,000 tested, 0.27% active; AID 485;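 active means inhibition above the plate cutoff, the mean inhibition of test wells on that plate plus 3 SD, cut at about 28% in these data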;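 further: cells challenged with S1P at its EC80 of 0.8 µM; blue over green emission ratio from cleaved BLA substrate after 4 h stimulation; 0% = S1P-stimulated wells and 100% = unstimulated DMSO-only wells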
EP2 confirm – human EP2 receptor cAMP induction, negative in counter-screens; shares compounds with EP2 mod; C6 glioma EP2 cells, cAMP HTRF induction; plus low (about EC15) PGE2 agonist; calls only at 20 µM (by protocol); 1,300 tested, 47% active;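 active means cAMP induction above 50% in the main assay while under 30% in all four parallel counter assays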;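 further: rat C6 glioma cells stably expressing human EP2 receptor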
Starred values were filed as active, the others as inactive. The list is not random: actives were taken first. Their share in the collection is about 1.9%.

Results for CCn1cc(C(=O)N2CCC(C(=O)c3nc4ccccc4s3)CC2)cn1 ?
EP2 mod: -20.7

What do the screens show for `CC1Cc2ccccc2N1C(=O)CSc1nnc(Cc2ccccc2)n1CCc1ccccc1` (centres undefined)?
S1P4 antag: -11.6; S1P4 agonist: 1.3; EP2 mod: 65.9*; EP2 confirm: inactive

Results for CCc1ccc2[nH]c(=O)c(CN(Cc3cccs3)C(=S)Nc3ccc(C)cc3)cc2c1 ?
EP2 antag: 13.5; EP2 mod: -42.2

How did CCCCOc1ccccc1NC(=O)c1ccco1 do in these assays?
S1P4 antag: -15.9; S1P4 agonist: -3.7; EP2 antag: 12.0; EP2 mod: 58.8; S1P3 antagonist: 20.2

Results for C/C(=N\N(Cc1ccccc1)c1ccccc1)c1ccncc1 ?
S1P4 antag: 3.4; S1P4 agonist: 0.6; EP2 antag: 17.0; EP2 mod: 75.1*; S1P3 antagonist: -5.7; EP2 confirm: active

How did C=CCSc1ncnc2sc(C)c(C)c12 do in these assays?
S1P4 antag: -9.9; S1P4 agonist: -0.2; EP2 antag: 2.9; EP2 mod: 55.3; S1P3 antagonist: 3.4; EP2 confirm: inactive

How did COc1nc(Cc2ccc(Cl)cc2)nc2ccccc12 do in these assays?
S1P4 antag: -0.3; S1P4 agonist: 1.1; EP2 antag: 4.8; EP2 mod: -23.9; S1P3 antagonist: -3.8

Results for COc1ccc(-c2c3c([nH]c(=S)c2C#N)CCC3)cc1 ?
S1P4 antag: -17.1; S1P4 agonist: 0.4; EP2 antag: 18.0; EP2 mod: 76.8*; EP2 confirm: inactive

How did COc1ccc(CN2Cc3cc4ccccc4nc3OC(C)C2=O)cc1 (centres undefined) do in these assays?
EP2 antag: 8.4; EP2 mod: -96.5

How did COc1ccc(CNn2c(-c3cccs3)nc3ccccc3c2=O)cc1OC do in these assays?
S1P4 antag: -7.5; S1P4 agonist: 1.0; EP2 antag: 9.2; EP2 mod: 23.4; S1P3 antagonist: -7.3

How did Cc1cc(C(F)(F)F)nc(SCC(=O)Nc2ccc(C(N)=O)cc2)c1C#N do in these assays?
EP2 antag: 8.0; EP2 mod: 5.2

Results for CCOC(=O)c1sc(NC(=O)C(CC)OC(=O)C(CC(C)C)NC(=O)c2ccccc2)nc1C (centres undefined) ?
S1P4 antag: -11.6; S1P4 agonist: -2.8; EP2 antag: 18.5; EP2 mod: 67.4*; EP2 confirm: inactive

How did COc1ccccc1N1CCN(C(=O)CSc2nnc3c4c5c(sc4ncn23)CCCC5)CC1 do in these assays?
EP2 antag: 14.5; EP2 mod: 25.9

What do the screens show for `CCOc1cc(/C=N/NC(N)=O)ccc1OC(=O)c1ccc(C)cc1`?
S1P4 antag: -2.7; S1P4 agonist: -0.9; EP2 mod: 66.2*; EP2 confirm: inactive

What do the screens show for `CCOc1cc(-c2nc3cnccn3c2NCc2cccs2)ccc1O`?
EP2 antag: 11.6; EP2 mod: -45.6

What do the screens show for `CCCCn1c(-c2csc(CCC)c2)n[nH]c1=S`?
S1P4 antag: -15.3; S1P4 agonist: 1.2; EP2 antag: 14.9; EP2 mod: 58.5; S1P3 antagonist: -6.2; EP2 confirm: inactive

How did COc1cccc2[nH]c3c(N4CCCCC4)ncnc3c12 do in these assays?
S1P4 antag: 2.4; S1P4 agonist: 0.4; EP2 antag: 3.9; EP2 mod: 94.4*; S1P3 antagonist: 20.1; EP2 confirm: active

What do the screens show for `Cc1ccc(C)n1-c1sc2c(c1C#N)CCCC2`?
S1P4 antag: -8.1; S1P4 agonist: 1.0; EP2 antag: 14.8; EP2 mod: 63.1*; EP2 confirm: active

Results for CCSc1nc2sc3c(c2c(=O)n1CC)CC(C)(C)OC3 ?
S1P4 antag: -38.0; S1P4 agonist: 2.9; EP2 antag: 5.8; EP2 mod: 52.4; EP2 confirm: inactive

Results for CCCSc1cc(N2CCCC2)nc(-c2ccccc2)n1 ?
S1P4 antag: -2.1; S1P4 agonist: -2.7; EP2 antag: 0.7; EP2 mod: 48.7

What do the screens show for `CCCn1c(=O)[nH]c(=O)c2c1nc(-c1ccccc1OC(F)F)n2CCOC`?
S1P4 antag: -16.2; S1P4 agonist: 2.1; EP2 antag: 2.0; EP2 mod: 84.4*; S1P3 antagonist: -7.3; EP2 confirm: inactive

What do the screens show for `CN(C)Cc1ccccc1Sc1cccc2ccccc12`?
S1P4 antag: -13.3; S1P4 agonist: 0.3; EP2 antag: 7.7; EP2 mod: 75.3*; S1P3 antagonist: -5.0; EP2 confirm: active

How did CC(C)(C)c1csc(NC(=O)CSc2nc3sc4c(c3c(=O)[nH]2)CCCC4)n1 do in these assays?
EP2 antag: 7.7; EP2 mod: -63.2

How did COc1ccc(-c2cc(-c3ccccc3)nc(N3CCCC3)n2)cc1OC do in these assays?
S1P4 antag: -41.6; S1P4 agonist: 0.0; EP2 antag: 5.3; EP2 mod: 63.8*; S1P3 antagonist: 15.2; EP2 confirm: inactive

What do the screens show for `Cc1cc(CNS(=O)(=O)N2CCCC2)c2[nH]c(C)c(C)c2c1`?
EP2 antag: 6.0; EP2 mod: -62.9

What do the screens show for `C=CCn1ncc(CN(Cc2ccc(C)o2)C2CC(C)(C)NC(C)(C)C2)c1C`?
EP2 antag: 7.2; EP2 mod: 3.4

Results for CCOc1ccc(-c2nn3c(-c4ccccc4)nnc3s2)cc1 ?
S1P4 antag: 10.1; S1P4 agonist: 0.1; EP2 antag: 11.3; EP2 mod: 65.3*; S1P3 antagonist: 15.5; EP2 confirm: active

Results for O=C(NC1CCCCC1)N1CCC(O)(c2cccc(C(F)(F)F)c2)CC1 ?
EP2 antag: 19.5; EP2 mod: -5.8

How did CCc1ccccc1NC(=S)N(Cc1ccco1)Cc1cc2ccc(C)cc2[nH]c1=O do in these assays?
EP2 antag: 10.4; EP2 mod: 36.9

Results for CC(=O)c1ccc(NC(=O)C2(c3ccccc3)CC2(Cl)Cl)cc1 (centres undefined) ?
S1P4 antag: 4.0; S1P4 agonist: -1.5; EP2 antag: 1.9; EP2 mod: -22.4; S1P3 antagonist: 10.5

How did Cc1nc(SCCC(=O)O)c2ccccc2n1 do in these assays?
S1P4 antag: -15.1; S1P4 agonist: -0.5; EP2 antag: 25.0; EP2 mod: 82.5*; S1P3 antagonist: -5.7; EP2 confirm: inactive

Results for Cc1ccccc1Cn1c2ccccc2c2cn[nH]c(=O)c21 ?
S1P4 antag: 4.5; S1P4 agonist: -0.1; EP2 antag: -6.9; EP2 mod: 62.3*; S1P3 antagonist: -31.8; EP2 confirm: active

Results for CCOC(=O)c1c(NC(=O)c2ccoc2C)sc(C)c1C ?
S1P4 antag: -10.2; S1P4 agonist: -0.4; EP2 antag: 17.1; EP2 mod: 76.9*; EP2 confirm: inactive
